# Assays:
# [1] = target: Heat shock-related 70 kDa protein 2 (UniProt P54652); experiment: cross-linking mass spectrometry
# [2] = target: Heat shock protein 105 kDa (UniProt Q92598); experiment: cross-link between two proteins; cross-linking mass spectrometry
# Histone H2B type 1-L = Histone H2B type 1-L (UniProt Q99880); experiment: cross-linking mass spectrometry
# Nucleobindin-1 = Nucleobindin-1 (UniProt Q02818); experiment: cross-linking mass spectrometry
# 14-3-3 protein epsilon = 14-3-3 protein epsilon (UniProt P62258); experiment: cross-link between two proteins; cross-linking mass spectrometry
# [3] = target: 26S proteasome non-ATPase regulatory subunit 1 (UniProt Q99460); experiment: as above
# [4] = target: 26S proteasome regulatory subunit 10B (UniProt P62333); experiment: as above
# [5] = target: 26S proteasome regulatory subunit 7 (UniProt P35998); experiment: as above
# [6] = target: ATP synthase F(1) complex subunit alpha, mitochondrial (UniProt Q03265); experiment: as above
# [7] = target: ATP synthase F(1) complex subunit gamma, mitochondrial (UniProt Q91VR2); experiment: as above
# [8] = target: Creatine kinase U-type, mitochondrial (UniProt P12532); experiment: as above
# [9] = target: Elongation factor 1-alpha 2 (UniProt Q05639); experiment: as above
# [10] = target: Heterogeneous nuclear ribonucleoprotein A1-like 2 (UniProt Q32P51); experiment: as above
# [11] = target: NADH dehydrogenase [ubiquinone] 1 beta subcomplex subunit 5, mitochondrial (UniProt Q9CQH3); experiment: as above
# Septin-10 = Septin-10 (UniProt Q9P0V9); experiment: as above
# Tubulin beta-2B chain = Tubulin beta-2B chain (UniProt Q9BVA1); experiment: as above
substance,measurement,setting,value
"Heat shock 70 kDa protein 4, P34932",listed as a hit,[1],yes
same,listed as a hit,[2],yes
"Non-histone chromosomal protein HMG-14, P05114",listed as a hit,Histone H2B type 1-L,yes
"Nucleobindin-2, P80303",listed as a hit,Nucleobindin-1,yes
"14-3-3 protein sigma, P31947",listed as a hit,14-3-3 protein epsilon,yes
"Proteasome subunit alpha type-4, P25789",listed as a hit,[3],yes
"Proteasome subunit alpha type-6, P60900",listed as a hit,[4],yes
"26S proteasome non-ATPase regulatory subunit 7, P51665",listed as a hit,[4],yes
"Proteasome subunit alpha type-7, O14818",listed as a hit,[5],yes
"ATP synthase F(1) complex subunit epsilon, mitochondrial, P56382",listed as a hit,[6],yes
"ATP synthase F(1) complex subunit alpha, mitochondrial, Q03265",listed as a hit,[7],yes
"Creatine kinase B-type, P12277",listed as a hit,[8],yes
"Elongation factor 1-beta, P24534",listed as a hit,[9],yes
"Heterogeneous nuclear ribonucleoprotein A0, Q13151",listed as a hit,[10],yes
"NADH dehydrogenase [ubiquinone] 1 subunit C2, Q9CQ54",listed as a hit,[11],yes
"Septin-7, Q16181",listed as a hit,Septin-10,yes
"Tubulin-specific chaperone A, O75347",listed as a hit,Tubulin beta-2B chain,yes

# Reference: article PMC12215968
